# Rows were chosen to be rich in hits. Some 4.6% of all compounds tested hit in one or more screens of this group.
# TRHR enhancer – TRH receptor (human) allosteric enhancement | P34981 | TRHR cells, fluo-8 calcium fluorescence, EC20 TRH enhancement | enhancement, % at 2 µM | 360,000 compounds, 0.66% hits; in the data active = enhancement above about 30%
# Target sequence (P34981 whole entry, looked up): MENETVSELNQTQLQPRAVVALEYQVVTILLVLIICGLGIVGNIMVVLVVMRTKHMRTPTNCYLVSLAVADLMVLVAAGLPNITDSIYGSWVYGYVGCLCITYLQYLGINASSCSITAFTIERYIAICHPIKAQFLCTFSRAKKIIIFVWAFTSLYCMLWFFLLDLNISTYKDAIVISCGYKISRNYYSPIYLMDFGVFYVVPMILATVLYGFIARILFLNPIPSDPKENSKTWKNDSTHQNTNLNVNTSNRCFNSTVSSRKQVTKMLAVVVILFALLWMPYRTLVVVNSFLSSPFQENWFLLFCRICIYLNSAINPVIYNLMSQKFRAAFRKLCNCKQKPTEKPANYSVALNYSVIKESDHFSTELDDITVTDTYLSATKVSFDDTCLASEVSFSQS
#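 TRHR-expressing cells loaded with fluo-8 calcium dye were read kinetically (ex 480/em 530) during compound addition, then stimulated with an EC20 of TRH (10 nM final). Enhancement of the Gq-mediated intracellular calcium response was scored.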
# D1 agonist – agonists of human D1 dopamine receptor; 360,000 compounds, 1% hits; activation, % at 2 µM; HEK293 T-REx D1 cells, calcium flux, agonist mode
#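 Tetracycline-induced HEK293 TREx D1 cells, force-coupled to calcium signalling, were dye-loaded with a no-wash calcium kit. Compound was pin-added after a 10 s baseline. Fluorescence was read kinetically at 1 cycle/s for 180 s, with calcium rises flagged as agonism.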
# D1 antagonist – blocks dopamine activation of the human D1 receptor; HEK293 TREx D1 cells, calcium flux, dopamine EC80; active compounds read low; 360,000 compounds, 3.2% hits; P21728; activity change, negative = inhibition, % at 10 µM; AID 504652; in the data active = activity change below about -30%
#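 Allosteric or orthosteric antagonism assessed as attenuation of the calcium response to EC80 dopamine, added 180 s after compound, in induced HEK293 Trex D1 cells loaded with no-wash calcium dye.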
# D1 PAM – human D1 dopamine receptor positive modulation. HEK293 TREx D1 cells, calcium flux, dopamine EC20 potentiation. AID 504651. 360,000 compounds, 0.036% hits. potentiation, % at 10 µM; in the data active = potentiation above about 30%
# Epigenetic reg – regulators of epigenetic silencing causing reporter derepression in mouse cells; murine LDR cells, GFP reporter derepression, 30 h; Potency, µM (doses to about 53.9 µM), most hits filed as activators; 280,000 compounds, 0.2% hits; AID 1865; active = well fitted activation curve with a large enough effect; inconclusive = small, poorly fitted or top-dose-only effect; also: nearly all actives have a fitted effect of over 60% in size
#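 Reporter derepression read as number of fluorescent GFP-positive objects, 20-120 um in size, counted by laser-scanning cytometer. Mouse LDR line with an epigenetically silenced CMV-GFP locus; compound incubation 30 h, 37 C.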
# TRHR agonist – TRH receptor (human) agonism. P34981. TRHR cells, calcium flux fluo-8, FDSS agonist mode. activation, % at 2 µM. 360,000 compounds, 0.18% hits. AID 493084
#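 In this calcium-flux screen, cells bearing human TRHR are dye-loaded with fluo-8, baselined for 10 cycles, then exposed to library compounds; positive kinetic calcium responses during the agonist phase mark hits, with TRH as control.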
# Numbers stand for hits; i = inactive; ? = inconclusive; nt = no result given; [ ] = dose if it differs, or a comment. Rule as the data show it, unless noted: active = activation above about 30%; inactive = the rest.
SMILES,TRHR enhancer,D1 agonist,D1 antagonist,D1 PAM,Epigenetic reg,TRHR agonist
COc1ccccc1-c1cc2nc(C)c(CCC(=O)NCCc3ccc(SC)cc3)c(C)n2n1,i,i,-47,i,i,i
COc1ccc(OCC(=O)NNC(=O)Nc2cccc(Cl)c2)cc1,33.7,i,i,i,nt,i
CC(=O)c1ccc(N2CCN(c3ncnc4c3c(-c3ccccc3)cn4-c3cccc(C)c3)CC2)cc1,i,i,i,i,i,i
COc1ccc(C)cc1NC(=O)C(Sc1nnnn1C)c1ccccc1 (centres undefined),i,i,i,i,i,i
CCOc1ccccc1NC(=O)Cn1c(=O)n(-c2ccc(Cl)cc2)c(=O)c2oc3ccccc3c21,i,i,i,i,i,i
Cc1ccc(CC(NC(=O)c2ccccc2)C(=O)NCC(=O)O)cc1 (centres undefined),35.4,i,i,i,i,i
CSC1=NC(C)(C)CC2(C)Nc3ccccc3N12 (centres undefined),i,i,-32,i,i,i
COc1ccc(/C=C(/C(=O)c2cccs2)N2C=CC=CC2=C(C#N)C#N)cc1,i,i,i,i,i,i
CCOC(=O)c1ccc(NC(=O)C2=C(C)Nc3nc(SCc4ccc(Cl)cc4)nn3C2c2ccc(OC)cc2)cc1 (centres undefined),i,i,i,i,i,i
O=C1c2ccccc2C(=O)N1CC(O)COc1ccc(Cl)cc1 (centres undefined),i,i,-31,i,nt,i
COc1ccc(-c2nn(CCC(=O)O)cc2/C=C2\SC(N)=NC2=O)cc1OC,i,i,i,i,i,i
COc1c(NC(C)=O)c2ccccc2c2ccccc12,38.3,i,i,i,i,i
O=C(Nc1ccc2oc(-c3ccccc3F)nc2c1)c1ccccc1Cl,i,i,-48.5,i,i,i
Cc1ccc(C(=O)Nc2nnc(S(=O)(=O)N3CCc4ccccc43)s2)cc1,i,i,i,i,i,i
COc1ccc(C(=O)Nc2ccc3nc(SCC(=O)N(C)c4ccccc4)sc3c2)cc1,i,32.0,i,i,i,i
COC(=O)c1cc(NC(=O)c2ccc(-c3ccccc3)cc2)ccc1Cl,i,i,i,i,i,i
COc1cc(/C=C/c2ccc3cccc(OC)c3n2)c(OC(C)=O)c([N+](=O)[O-])c1,i,i,-32,i,i,i
CCOC(=O)Cn1c(=O)n(C2CCCCC2)c2nc(-c3cccc(C)c3)nc(C(N)=O)c21,i,i,-86,i,i,i
Cc1cc(C)cc(C(=O)OCC(=O)N2CCCCCC2)c1,i,i,-30,i,nt,i
NS(=O)(=O)c1ccc(CCNC(=O)CN2CCC(Cc3ccccc3)CC2)cc1,i,i,-44,i,i,i
COc1ccccc1NC(=O)c1cc2c(=O)oc3ccc(C)cc3c2s1,i,i,i,i,i,i
Cc1ccc(NC(=O)C2CCCN2S(=O)(=O)c2ccc3nc(-c4ccccc4)[nH]c3c2)cc1F (centres undefined),i,i,i,i,i,i
Cc1oc2c(c(C)cc3oc(=O)c(CC(=O)NCCc4ccccc4)c(C)c32)c1C,i,i,i,i,i,i
O=C(CNC(=O)c1ccc(Br)o1)Nc1ccc(F)c(S(=O)(=O)N2CCOCC2)c1,i,i,i,i,nt,i
Cc1ccc(C)c(NC2=NC3(CCCCC3)N=C(N)N2)c1,i,i,i,i,i,i
SMILES,TRHR enhancer,D1 agonist,D1 antagonist,D1 PAM,Epigenetic reg,TRHR agonist
CCOC(=O)c1ccc(-c2ccc(/C=C(\C#N)C(=O)Nc3ccc(C)cc3OC)o2)cc1,i,i,i,i,i,i
CCOC(=O)C(C)Sc1nnc2ccc3ccccc3n12 (centres undefined),i,i,i,i,i,i
COc1cccc(CNC(=O)c2ccc(C)c(S(=O)(=O)N3CCOCC3)c2)c1,i,i,i,i,nt,i
CC(C)(Oc1ccc(-c2ccco2)cc1)C(=O)O,i,i,-46,i,i,i
Cc1ccccc1NC(=O)C1CCN(S(=O)(=O)c2c(C)noc2/C=C/c2ccco2)CC1,i,i,-33,i,i,i
O=C(CN1C(=O)C(c2ccc(F)cc2)=NC12CCCCCC2)Nc1ccccc1Cl,i,i,i,i,i,i
CC(=O)n1nc(-c2ccccc2)nc1NCc1ccc(N(C)C)cc1,38.9,i,i,i,i[10.1 µM],i
COc1ccc(C)cc1Nc1n[n+](-c2ccccc2)c(-c2ccc(N(C)C)cc2)s1,i,i,-56.8,i,nt,i
COc1ccc(C)cc1Nc1n[n+](C)c(-c2c3ccccc3cc3ccccc23)s1,i,i,i,i,nt,i
CC(=O)NS(=O)(=O)c1ccc(N=NN2CCOCC2)cc1,i,i,-57,i,i,i
CCOc1ccc(S(=O)(=O)N(C)c2ccc(OCC(=O)N3c4ccc(C)cc4C4CN(C)CCC43)cc2)cc1 (centres undefined),i,i,-40,i,i,i
CN1CCN(C(c2ccc(Cl)cc2Cl)c2sc3nc(-c4ccco4)nn3c2O)CC1 (centres undefined),i,i,nt,i,i,i
CSc1nc(NCCOC(C)=O)c(C#N)c(-c2ccc(C(C)(C)C)cc2)n1,i,i,i,i,i,i
Cn1c(=O)n(CCOc2ccc([N+](=O)[O-])cc2)c2ccccc21,i,i,-59,i,i,i
CCOC(=O)Cn1c(=O)n(CC2CCCO2)c2nc(-c3ccc(OC)cc3OC)nc(C(N)=O)c21 (centres undefined),42,i,i,i,i,i
CCN(CC)CCCNC(=O)c1ccc2nc(CCc3ccccc3)oc2c1,i,i,i,i,i,i
CCN(CC)c1nc2c(S(=O)(=O)c3cccc(Cl)c3)nnn2c2ccsc12,i,i,-40.4,i,i,i
COc1cccc(-c2csc(N3CCN(C(=S)Nc4ccccc4Cl)CC3)n2)c1,i,i,i,i,i,i
O=C(CCCSc1ccc(Cl)cc1)Nc1ccccc1O,i,33.0,i,i,nt,i
COc1ccc(-n2ncc(C(=O)N3CCN(c4cc(C)ccc4C)CC3)c2C2CCN(C(=O)OC(C)(C)C)CC2)cc1,i,i,-31.0,i,i,i
Cc1ccccc1OCCCCCNCCO,i,i,i,i,i,i
Cc1oc2ncn(C)c(=O)c2c1C(=O)Nc1ccc(F)cc1,i,i,i,i,i,i
